From PubChem BioAssay AID588511 (Johns Hopkins Ion Channel Center, 2011)
The campaign covered roughly 310,000 compounds. About 3,600 (1.2%) were called active.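 The calls were made as follows: active = ratio plate-corrected score three or more library SD toward inhibition, starting fluorescence score within five deviations; inactive = the rest.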 Shown is part of a subset that was picked to be rich in actives.

biological target: Anoctamin-1 (Mus musculus) (UniProt Q8BHY3); test: blockers of mouse ANO1 Ca-activated Cl channel – cell-based, HTS, primary screen (AID 588511); conditions: HEK293 TMEM16A/YFP iodide influx fluorescence, ionomycin; at 10 µM;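 as to normalized B-score (activity score, 25-100; higher = stronger inhibition): score derived from kinetic fluorescence span divided by baseline fluorescence per well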
Sequence (Q8BHY3 whole entry, looked up): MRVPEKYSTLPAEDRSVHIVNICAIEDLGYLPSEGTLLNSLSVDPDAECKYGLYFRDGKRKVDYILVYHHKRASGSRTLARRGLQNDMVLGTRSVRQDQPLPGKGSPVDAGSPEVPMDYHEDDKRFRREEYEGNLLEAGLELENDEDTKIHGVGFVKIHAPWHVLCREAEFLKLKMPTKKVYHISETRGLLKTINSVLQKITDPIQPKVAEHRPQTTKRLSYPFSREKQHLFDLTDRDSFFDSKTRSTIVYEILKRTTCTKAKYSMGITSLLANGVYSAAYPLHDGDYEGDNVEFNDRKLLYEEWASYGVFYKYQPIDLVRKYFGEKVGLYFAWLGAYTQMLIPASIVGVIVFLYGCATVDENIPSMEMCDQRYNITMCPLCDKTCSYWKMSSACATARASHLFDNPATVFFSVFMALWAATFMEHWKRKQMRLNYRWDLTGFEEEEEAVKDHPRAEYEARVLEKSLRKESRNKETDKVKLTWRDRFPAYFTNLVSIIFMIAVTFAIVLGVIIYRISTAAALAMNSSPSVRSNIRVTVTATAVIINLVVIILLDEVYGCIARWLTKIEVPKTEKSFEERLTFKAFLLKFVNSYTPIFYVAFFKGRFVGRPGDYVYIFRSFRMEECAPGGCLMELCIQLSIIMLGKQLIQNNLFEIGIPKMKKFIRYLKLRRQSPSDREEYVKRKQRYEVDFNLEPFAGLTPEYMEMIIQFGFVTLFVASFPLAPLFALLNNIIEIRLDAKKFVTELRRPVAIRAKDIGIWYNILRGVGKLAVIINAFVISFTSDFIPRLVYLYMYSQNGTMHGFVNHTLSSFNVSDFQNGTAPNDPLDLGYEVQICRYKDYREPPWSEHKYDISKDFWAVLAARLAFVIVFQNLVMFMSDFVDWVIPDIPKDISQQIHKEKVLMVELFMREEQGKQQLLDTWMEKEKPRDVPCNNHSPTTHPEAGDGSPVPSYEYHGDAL

Q: With CCOc1ccc(/C=C/C(=O)OCC(=O)c2ccccc2OC)cc1OC as the molecule, how does the normalized B-score (activity score, 25-100; higher = stronger inhibition) read?
A: Its normalized B-score (activity score, 25-100; higher = stronger inhibition) is “inactive”.

Q: How did the normalized B-score (activity score, 25-100; higher = stronger inhibition) turn out when CCSc1nsc(NC(=O)Nc2cccc(C(C)=O)c2)n1 was run?
A: The normalized B-score (activity score, 25-100; higher = stronger inhibition) was “inactive”.

Q: How did the normalized B-score (activity score, 25-100; higher = stronger inhibition) turn out when CCCCOc1ccc(-c2ncc(C(=O)OCC)c(N)n2)cc1 was run?
A: Its normalized B-score (activity score, 25-100; higher = stronger inhibition) is “inactive”.

Q: With COc1cccc(CNS(=O)(=O)c2ccc3c(c2)CC(C)N3C(C)=O)c1 (centres undefined) as the molecule, how does the normalized B-score (activity score, 25-100; higher = stronger inhibition) read?
A: Its normalized B-score (activity score, 25-100; higher = stronger inhibition) is “inactive”.

Q: Which normalized B-score (activity score, 25-100; higher = stronger inhibition) does the source give for CSc1ncccc1C(=O)OCc1ccc(Br)cc1 here?
A: Its normalized B-score (activity score, 25-100; higher = stronger inhibition) is “inactive”.

Q: How did the normalized B-score (activity score, 25-100; higher = stronger inhibition) turn out when N#Cc1c(-c2ccc(F)cc2)nc(-c2ccccc2)[nH]c1=O was run?
A: The normalized B-score (activity score, 25-100; higher = stronger inhibition) was “inactive”.

Q: How did the normalized B-score (activity score, 25-100; higher = stronger inhibition) turn out when S=C(NCC1CCCO1)N1CCN(c2ccc(Cl)c(Cl)c2)CC1 (centres undefined) was run?
A: The normalized B-score (activity score, 25-100; higher = stronger inhibition) was 100 (active).

Q: How did the normalized B-score (activity score, 25-100; higher = stronger inhibition) turn out when CSc1cccc(NC(=S)N(C(C)C)C(C)c2ccccn2)c1 (centres undefined) was run?
A: The normalized B-score (activity score, 25-100; higher = stronger inhibition) was 25 (active).

Q: O=C(Cn1cnc2ccccc2c1=O)Nc1cccc(S(=O)(=O)N2CCCCC2)c1 was tested. Which normalized B-score (activity score, 25-100; higher = stronger inhibition) did it give?
A: The normalized B-score (activity score, 25-100; higher = stronger inhibition) was “inactive”.

Q: For O=C(CSCc1ccc(Cl)cc1)N1CCN(Cc2ccc3c(c2)OCO3)CC1, which normalized B-score (activity score, 25-100; higher = stronger inhibition) is on record?
A: The normalized B-score (activity score, 25-100; higher = stronger inhibition) was 100 (active).

Q: COC(=O)Cc1ccc(N(Cc2ccccc2F)S(=O)(=O)c2ccc(Br)cc2)cc1 was tested. Which normalized B-score (activity score, 25-100; higher = stronger inhibition) did it give?
A: The normalized B-score (activity score, 25-100; higher = stronger inhibition) was “inactive”.

Q: How did the normalized B-score (activity score, 25-100; higher = stronger inhibition) turn out when CCn1c(C)nc2c1C(=O)c1ccccc1C2=O was run?
A: Its normalized B-score (activity score, 25-100; higher = stronger inhibition) is “inactive”.

Q: For S=C(Nc1cccc(Cl)c1)Nc1ccc2c(c1)OCCO2, which normalized B-score (activity score, 25-100; higher = stronger inhibition) is on record?
A: The normalized B-score (activity score, 25-100; higher = stronger inhibition) was “inactive”.

Q: Which normalized B-score (activity score, 25-100; higher = stronger inhibition) does the source give for O=C(N/N=C/c1cc(Br)c(O)c([N+](=O)[O-])c1)C(O)(c1ccccc1)c1ccccc1 here?
A: The normalized B-score (activity score, 25-100; higher = stronger inhibition) was “inactive”.

Q: CC(Sc1nnc(Cc2ccc([N+](=O)[O-])cc2)o1)C(N)=O (centres undefined) was tested. Which normalized B-score (activity score, 25-100; higher = stronger inhibition) did it give?
A: The normalized B-score (activity score, 25-100; higher = stronger inhibition) was “inactive”.

Q: Which normalized B-score (activity score, 25-100; higher = stronger inhibition) does the source give for COc1ccc(N(CC(=O)NC2CCCCC2)C(=O)CNC(=O)c2ccco2)c(OC)c1 here?
A: Its normalized B-score (activity score, 25-100; higher = stronger inhibition) is “inactive”.

Q: Which normalized B-score (activity score, 25-100; higher = stronger inhibition) does the source give for COc1ccc(-n2c(C)cc(C(=O)CSc3nnc(-c4cccs4)o3)c2C)cc1 here?
A: Its normalized B-score (activity score, 25-100; higher = stronger inhibition) is 100 (active).

Q: Which normalized B-score (activity score, 25-100; higher = stronger inhibition) does the source give for COCCn1c(Cc2cccn2C)nnc1SCC(=O)Nc1nccs1 here?
A: Its normalized B-score (activity score, 25-100; higher = stronger inhibition) is “inactive”.

Q: Which normalized B-score (activity score, 25-100; higher = stronger inhibition) does the source give for Cc1c(C)c2c(OCC(=O)NCCCO)cc3c(c2oc1=O)CCC(C)(C)O3 here?
A: The normalized B-score (activity score, 25-100; higher = stronger inhibition) was “inactive”.

Q: How did the normalized B-score (activity score, 25-100; higher = stronger inhibition) turn out when Cc1ccc(NC(=O)C(=O)NCc2ccc(/C=N/NC(=O)c3c(C)nc4cc(C)ccn34)o2)cc1 was run?
A: The normalized B-score (activity score, 25-100; higher = stronger inhibition) was “inactive”.

Q: O=C(NCCCN1CCCC1=O)C(=O)NCC1OCCN1S(=O)(=O)c1ccc(Br)cc1 (centres undefined) was tested. Which normalized B-score (activity score, 25-100; higher = stronger inhibition) did it give?
A: The normalized B-score (activity score, 25-100; higher = stronger inhibition) was “inactive”.

Q: With O=C(Nc1cccc2ccccc12)N1CCN(Cc2ccc3c(c2)OCO3)CC1 as the molecule, how does the normalized B-score (activity score, 25-100; higher = stronger inhibition) read?
A: The normalized B-score (activity score, 25-100; higher = stronger inhibition) was “inactive”.

Q: For Cc1cc(C)c(S(=O)(=O)N2CCOCC2)cc1C, which normalized B-score (activity score, 25-100; higher = stronger inhibition) is on record?
A: The normalized B-score (activity score, 25-100; higher = stronger inhibition) was “inactive”.

Q: With CCC(=O)N1CCCc2ccccc21 as the molecule, how does the normalized B-score (activity score, 25-100; higher = stronger inhibition) read?
A: Its normalized B-score (activity score, 25-100; higher = stronger inhibition) is “inactive”.

Q: CCc1cc2c(NC(Cc3ccccc3)C(=O)O)ncnc2s1 (centres undefined) was tested. Which normalized B-score (activity score, 25-100; higher = stronger inhibition) did it give?
A: Its normalized B-score (activity score, 25-100; higher = stronger inhibition) is “inactive”.

Q: Which normalized B-score (activity score, 25-100; higher = stronger inhibition) does the source give for CC1(N2CCOCC2)CC2(O)C(=[N+]1[O-])CCc1nonc12 (centres undefined) here?
A: The normalized B-score (activity score, 25-100; higher = stronger inhibition) was “inactive”.

Q: With CSCCC(C(=O)NC1=NCCS1)N1C(=O)c2ccccc2C1=O (centres undefined) as the molecule, how does the normalized B-score (activity score, 25-100; higher = stronger inhibition) read?
A: Its normalized B-score (activity score, 25-100; higher = stronger inhibition) is “inactive”.

Q: O=C(NCCc1ccc(Cl)cc1Cl)c1cc([N+](=O)[O-])c[nH]c1=O was tested. Which normalized B-score (activity score, 25-100; higher = stronger inhibition) did it give?
A: The normalized B-score (activity score, 25-100; higher = stronger inhibition) was 100 (active).

Q: How did the normalized B-score (activity score, 25-100; higher = stronger inhibition) turn out when COc1cccc(-n2c(=O)c3c(C)c(C(=O)N(C)C)sc3n(CC(=O)NCCc3ccc(OC)c(OC)c3)c2=O)c1 was run?
A: Its normalized B-score (activity score, 25-100; higher = stronger inhibition) is “inactive”.

Q: For c1ccc(-c2nnc(SCc3nc4ccccc4[nH]3)o2)cc1, which normalized B-score (activity score, 25-100; higher = stronger inhibition) is on record?
A: The normalized B-score (activity score, 25-100; higher = stronger inhibition) was 25 (active).

Q: How did the normalized B-score (activity score, 25-100; higher = stronger inhibition) turn out when CC(=O)c1cccc(NC(=O)N2CCCC2C(=O)NCCc2ccccc2)c1 (centres undefined) was run?
A: Its normalized B-score (activity score, 25-100; higher = stronger inhibition) is “inactive”.

Q: With Cn1c(=O)cc(OCCCC(=O)N2CCN(Cc3ccc4c(c3)OCO4)CC2)c2ccccc21 as the molecule, how does the normalized B-score (activity score, 25-100; higher = stronger inhibition) read?
A: Its normalized B-score (activity score, 25-100; higher = stronger inhibition) is “inactive”.

Q: How did the normalized B-score (activity score, 25-100; higher = stronger inhibition) turn out when CCNC(=O)CSc1nc(-c2ccccc2)cs1 was run?
A: Its normalized B-score (activity score, 25-100; higher = stronger inhibition) is “inactive”.

Q: For CN1CCC(=O)N([C@H](CO)Cc2ccccc2)CC1, which normalized B-score (activity score, 25-100; higher = stronger inhibition) is on record?
A: The normalized B-score (activity score, 25-100; higher = stronger inhibition) was “inactive”.

Q: With CCCOc1ccc(Cc2c(Cl)nc(SC)nc2NC)cc1 as the molecule, how does the normalized B-score (activity score, 25-100; higher = stronger inhibition) read?
A: The normalized B-score (activity score, 25-100; higher = stronger inhibition) was 100 (active).

Q: With COc1ccc(-n2ncc3c2CC(C)(C)CC3NC(=O)CCc2c(C)nn(C)c2C)cc1 (centres undefined) as the molecule, how does the normalized B-score (activity score, 25-100; higher = stronger inhibition) read?
A: The normalized B-score (activity score, 25-100; higher = stronger inhibition) was “inactive”.

Q: Which normalized B-score (activity score, 25-100; higher = stronger inhibition) does the source give for CCCCn1c(SCc2ncc(-c3ccccc3)o2)nc2cc(S(N)(=O)=O)ccc21 here?
A: Its normalized B-score (activity score, 25-100; higher = stronger inhibition) is 25 (active).

Q: Which normalized B-score (activity score, 25-100; higher = stronger inhibition) does the source give for S=C(NN=C1CCN(Cc2ccccc2)CC1)NC1CCCCC1 here?
A: Its normalized B-score (activity score, 25-100; higher = stronger inhibition) is “inactive”.

Q: Which normalized B-score (activity score, 25-100; higher = stronger inhibition) does the source give for Cc1ccc(C)c(N2CCN(C(=O)CCc3nc4ccccc4[nH]3)CC2)c1 here?
A: Its normalized B-score (activity score, 25-100; higher = stronger inhibition) is “inactive”.

Q: For COc1ccc(Cl)cc1NC(=O)CN(C)C(=O)c1cc2ccccc2cc1OC, which normalized B-score (activity score, 25-100; higher = stronger inhibition) is on record?
A: Its normalized B-score (activity score, 25-100; higher = stronger inhibition) is “inactive”.

Q: For O=C(NCCc1ccc2c(c1)OCCO2)c1cc2ccccc2o1, which normalized B-score (activity score, 25-100; higher = stronger inhibition) is on record?
A: Its normalized B-score (activity score, 25-100; higher = stronger inhibition) is 100 (active).

Q: COc1ccc(-c2csc(NC(=O)COC(=O)c3ccc(Br)o3)n2)cc1 was tested. Which normalized B-score (activity score, 25-100; higher = stronger inhibition) did it give?
A: Its normalized B-score (activity score, 25-100; higher = stronger inhibition) is “inactive”.

Q: How did the normalized B-score (activity score, 25-100; higher = stronger inhibition) turn out when CS(=O)(=O)c1ccccc1C(=O)Nc1ccc2sccc2c1 was run?
A: The normalized B-score (activity score, 25-100; higher = stronger inhibition) was “inactive”.

Q: For CCCCn1c(SCC(=O)N2CCC(C(=O)OCC)CC2)nc2cc(S(N)(=O)=O)ccc21, which normalized B-score (activity score, 25-100; higher = stronger inhibition) is on record?
A: The normalized B-score (activity score, 25-100; higher = stronger inhibition) was “inactive”.

Q: How did the normalized B-score (activity score, 25-100; higher = stronger inhibition) turn out when CC(=O)Nc1ccc(NC(=O)CSc2nnnn2-c2ccccc2F)cc1 was run?
A: Its normalized B-score (activity score, 25-100; higher = stronger inhibition) is “inactive”.

Q: For O=C(NCCCn1ccnc1)C1CCCN(S(=O)(=O)c2cc(Cl)ccc2Cl)C1 (centres undefined), which normalized B-score (activity score, 25-100; higher = stronger inhibition) is on record?
A: Its normalized B-score (activity score, 25-100; higher = stronger inhibition) is “inactive”.

Q: How did the normalized B-score (activity score, 25-100; higher = stronger inhibition) turn out when COc1cccc(C(=O)NNS(=O)(=O)c2ccc(F)cc2)c1 was run?
A: The normalized B-score (activity score, 25-100; higher = stronger inhibition) was “inactive”.

Q: Which normalized B-score (activity score, 25-100; higher = stronger inhibition) does the source give for O=C(NCc1ccc2c(c1)OCO2)c1cc(F)c(F)cc1Cl here?
A: The normalized B-score (activity score, 25-100; higher = stronger inhibition) was “inactive”.

Q: With CS(=O)(=O)N1CCN=C1SCc1ccc(F)cc1 as the molecule, how does the normalized B-score (activity score, 25-100; higher = stronger inhibition) read?
A: Its normalized B-score (activity score, 25-100; higher = stronger inhibition) is “inactive”.
